The values that follow come from PubChem BioAssay AID1626 (SRMLSC, 2009).

The structures appear in SMILES notation. In all, about 220,000 compounds went through this assay and about 2,000 (0.91%) were called active. Not shown: some 2% with an inconclusive outcome. A selection follows. Entries with a potency or affinity are not part of this list. Values without a mark were called inactive. Rule as the data show it: inconclusive = inhibition above about 80% without an active follow-up result; inactive = below that; test concentration not stated here.

The assay can be described thus: M. tuberculosis H37Rv growth inhibitors, H37Rv strain (AID 1626).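 Also: bacteria incubated seven days before Alamar blue readout; 0% = bacteria only wells and 100% = bacteria with antibiotic wells.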 The following applies: hits give high values, concentration not given here.
The inhibition is the drop in the measured response relative to a control, in per cent. Turning to `COc1ccc(CNC(=O)CC2C(=O)NCCN2CC(C)(C)C)c(OC)c1` (centres undefined), the inhibition was -2.94%.

Consider `Cc1ccccc1OC(C)C(=O)NCc1cccnc1` (centres undefined), for which the inhibition is 1.38%.

Regarding `CCOC(=O)C1=C(CSCC(=O)OC)NC(=O)NC1c1cc(C)ccc1C` (centres undefined), the inhibition was 0.6%.

On to `Cc1cc(C)nc(NC(=O)/C=C/c2ccccc2Cl)n1`, for which the inhibition is -5.04%.

With `Cc1cc(C)nc(NC(=O)/C=C/c2ccccc2Cl)c1`, the inhibition was 9.12%.

As to `O=C(Cn1nc(-c2ccccc2)nc1-c1ccccc1)N1CCOCC1`, the inhibition is -4.2%.

`COC(=O)[C@@]1(Cc2ccc(F)cc2)[C@H]2c3cc(C(=O)N(C)C)n(Cc4ccccn4)c3C[C@H]2CN1C(=O)c1ccccc1`: the inhibition was 8.03%.

`OC(COc1ccc2ccccc2c1)Cn1ccnc1` (centres undefined): the inhibition is 51.7%.

As for `O=C(CSCC(=O)N1CCN(c2ccccc2)CC1)Nc1nc(-c2ccc(Cl)s2)cs1`, the inhibition was 8.45%.

In the case of `CCOC(=O)N1CCN(C(=O)CSCC(=O)Nc2nc(-c3ccc(Cl)s3)cs2)CC1`, the inhibition was 16.6%.

Regarding `CCOc1ccc(OCC(O)CNC2CCN(Cc3ccccc3)CC2)cc1` (centres undefined), the inhibition was 1.56%.

Consider `OC(CNC1CCCC1)COc1ccc(-c2ccccc2)cc1` (centres undefined), for which the inhibition was 10.9%.

Take `O=C(OCc1ccc(C(=O)c2ccccc2)cc1)c1cccc(-c2nnc(-c3ccccc3)o2)c1`: the inhibition was 20.2%.

As for `O=c1oc(-c2ccccc2NS(=O)(=O)c2ccc3ccccc3c2)nc2ccccc12`, the inhibition was 7.84%.

As for `O=C(c1cc(-c2ccncc2)nc2ccc(Cl)cc12)N1CCN(Cc2ccc3c(c2)OCO3)CC1`, the inhibition is 0.94%.

On to `CCOc1ccc(NC(=O)Cn2nnc3c(cnn3-c3ccc(F)cc3)c2=O)cc1`, for which the inhibition is 3.8%.

On to `C/C(Cc1ccccc1)=N/NC(=O)CNC(=O)C(c1ccccc1)c1ccccc1`, for which the inhibition was -1.53%.

With `CCc1ccc(C2c3[nH]c4ccccc4c3CCN2C(=O)c2ccc(=O)n(C)n2)cc1` (centres undefined), the inhibition was 37.1%.

With `CCc1ccc(C2c3[nH]c4ccccc4c3CCN2C(=O)c2cc[n+]([O-])cc2)cc1` (centres undefined), the inhibition was 7.89%.

Consider `CCNC(=O)N1CCN(C(=O)NCC)CC1`, for which the inhibition was -2.46%.

Consider `Cc1cc(/C=N/n2cnnc2)c(C)n1-c1ccc(Cl)cc1`, for which the inhibition is 8.9%.

`Cc1cc(/C=N/n2cnnc2)c(C)n1-c1ccc(Cl)cc1Cl`: the inhibition is 12.1%.

Turning to `CC(=O)Oc1ccc(C(=O)Nc2cc(NC(=O)c3ccc(OC(C)=O)cc3)cc(C(=O)NC(C)(C)C)c2)cc1`, the inhibition was -1.93%.

For `CCN1CCC(O)(c2ccccc2)C(C(=O)c2ccccc2)C1` (centres undefined), the inhibition is 50.9%.

As to `CCCCN1CCC(O)(c2ccccc2)C(C(=O)c2ccccc2)C1` (centres undefined), the inhibition was 5.96%.

Regarding `O=S(=O)(N1CCOCC1)N1CCN(c2ccc(F)cc2)CC1`, the inhibition was -7.1%.

Consider `Cc1[nH]c(=O)[nH]c(=O)c1/C=C/C(=O)O`, for which the inhibition was -8.34%.

Take `Nc1c(C(=O)OCC(=O)NCc2ccccc2)[nH]c(=O)[nH]c1=O`: the inhibition is -4.41%.

Consider `CCOc1ccc2nc(SCC(=O)N(C)C)[nH]c2c1`, for which the inhibition is -11.1%.

With `CO/N=C(/CS(=O)Cc1ccc(Cl)cc1)c1ccc(Cl)cc1` (centres undefined), the inhibition was 1.17%.

With `COC(=O)COc1ccc(S(=O)(=O)NCCC2=CCCCC2)cc1`, the inhibition was 25.1%.

For the molecule `CCCNS(=O)(=O)c1ccc(OCC(=O)NCCC2=CCCCC2)cc1`, the inhibition was 13.8%.

Regarding `Cc1cccc(C)c1NC(=O)CNC(=O)CCC(=O)c1cccs1`, the inhibition was -5.43%.

Turning to `CC(C)c1ccc(NC(=O)c2csnn2)cc1`, the inhibition is -0.83%.

`Cc1ccc(NC(=O)c2snc3ccc(Cl)cc23)cc1C`: the inhibition was 6.9%.

In the case of `Cc1ccc(-c2nc3ccccc3n3nnnc23)cc1`, the inhibition was 4.17%.

With `Cc1ccc2nc(N3CCN(c4cccc(C)c4C)CC3)c3nnnn3c2c1`, the inhibition was -7.81%.

On to `CC(C)CNC(=O)CN1C(=O)NC(Cc2c[nH]c3ccccc23)C1=O` (centres undefined), for which the inhibition was -13.9%.

For the molecule `O=C(NCC1CCN(S(=O)(=O)c2ccccc2)CC1)Nc1ccccc1`, the inhibition was 10.3%.

Regarding `O=C(N/N=C/c1cccc(O)c1)c1ccccc1O`, the inhibition is -7.64%.

Consider `Cc1ccc(Cn2ccc(=O)c(Cc3c(Cl)cccc3Cl)c2C)cc1`, for which the inhibition was 0.62%.

Take `Cc1ccc(Cn2ccc(=O)c(OCc3ccccc3)c2C)cc1`: the inhibition was 1.78%.

In the case of `CC(C)=Nc1ccccc1C1COC(=O)C1=N` (centres undefined), the inhibition was -1%.

Turning to `COc1ccccc1NC(=O)O/N=C(\N)c1ccccc1`, the inhibition was 11.1%.

For `Cc1nc(CC(=O)c2ccc(O)c(C)c2O)cs1`, the inhibition is 7.54%.

Regarding `O=C(CSc1ccc2ccccc2n1)N1CCC(c2noc3ccc(F)cc23)CC1`, the inhibition is -2.15%.

For the molecule `Cc1nnc(SCC(=O)N2CCC(c3noc4ccc(F)cc34)CC2)s1`, the inhibition is -0.75%.

In the case of `COC(=O)C[C@H]1c2cc(C(F)(F)F)ccc2S(=O)(=O)N1C1CCCC1`, the inhibition was -3.21%.

With `O=C(Cc1ccc(Br)cc1)Nc1ccc(Cl)cc1`, the inhibition was -2.03%.

Consider `COc1ccc(C2C(C(=O)O)c3ccccc3C(=O)N2Cc2ccco2)cc1` (centres undefined), for which the inhibition was -9.26%.

Turning to `O=C(CCOc1ccccc1)Nc1ccccc1`, the inhibition is 7.71%.

On to `CCOC(=O)Nc1ccc(Oc2ccccc2)cc1`, for which the inhibition is 8.39%.

With `CC(=O)Nc1ccc(NC(=O)Oc2ccccc2)cc1`, the inhibition was -9.97%.

As for `CC(=O)c1ccc(NC(=O)Oc2ccccc2)cc1`, the inhibition is -7.64%.

Regarding `COC(=O)c1ccc(NC(=O)NS(=O)(=O)c2ccc(C)cc2)cc1`, the inhibition is 55.9%.

For `CCOC(=O)c1ccc(NC(=O)Nc2ccc(S(N)(=O)=O)cc2)cc1`, the inhibition was -7.07%.

With `COC(=O)c1ccc(NC(=O)CCOc2ccccc2)cc1`, the inhibition was 23.7%.

As for `CCOC(=O)Nc1cccc(Nc2ccccc2)c1`, the inhibition is 3.05%.

As to `CC(C)c1ccccc1NC(=O)COc1ccc2c(=O)c(Oc3ccc4ccccc4c3)coc2c1`, the inhibition is 5.82%.

Consider `COC(=O)c1cc(NS(=O)(=O)c2cccc(Cl)c2)ccc1N1CCOCC1`, for which the inhibition is 3.2%.

Turning to `O=C(CN(CC1CCCO1)C(=O)CCC(=O)Nc1nccs1)NCc1ccccc1` (centres undefined), the inhibition was -3.47%.

`COc1ccccc1N(C)S(=O)(=O)c1ccc(C(=O)OCC(=O)N2CCCCCC2)cc1`: the inhibition was 9.09%.

Turning to `CC1=NN(C(C#N)c2cccc([N+](=O)[O-])c2)C(C)(C)C1` (centres undefined), the inhibition is -1.89%.

With `CCOC(=O)c1ccc(NC(=O)CN(C)S(=O)(=O)c2ccc(OC)cc2)cc1`, the inhibition is -10.7%.

As to `COc1ccc(NC(=O)CCOc2ccccc2)cc1`, the inhibition is 70.1%.

Consider `Cc1ccc(OCCC(=O)Nc2ccc(F)c(F)c2)cc1`, for which the inhibition is -1.46%.

`Cc1ccc(OCCCC(=O)Nc2ccc(Br)cc2)cc1`: the inhibition was -4.3%.

With `Cc1ccc(NC(=O)CCSCCc2ccccn2)cc1`, the inhibition was 71.6%.

For the molecule `CC(=O)Nc1ccc(NC(=O)CCSCCc2ccccn2)cc1`, the inhibition was -0.22%.

Consider `O=C(CN1CC(=O)Nc2ccccc21)Nc1ccc(F)c(F)c1`, for which the inhibition is 0.62%.

On to `COc1ccc(CCNC(=O)CSc2cccc3cccnc23)cc1OC`, for which the inhibition was 3.55%.

On to `CCC(C)NC(=O)c1ccccc1SC` (centres undefined), for which the inhibition was 9.14%.

Take `CCN(Cc1cc(=O)[nH]c2ccccc12)C(=O)c1ccc(C)cc1`: the inhibition was -2.96%.

In the case of `COc1ccc(C(=O)NC(=S)Nc2ccc(CN3CCCCC3)cc2)cc1Cl`, the inhibition was 7.56%.

Turning to `Cc1oc2ccc(OS(C)(=O)=O)cc2c1C(=O)OC(C)C`, the inhibition was -0.97%.

In the case of `CCOC(=O)c1c(C)oc2ccc(OS(C)(=O)=O)cc12`, the inhibition was 0.04%.

For `COC(=O)c1c(C)oc2ccc(OC(=O)N3CCOCC3)cc12`, the inhibition was -6.17%.

Take `COC(=O)c1c(C)oc2ccc(NS(=O)(=O)c3cccs3)cc12`: the inhibition was 2.07%.

Regarding `Cc1oc2ccc(OC(=O)N(C)C)cc2c1C(=O)OC(C)C`, the inhibition is -7.47%.

As for `CCOC(=O)c1c(C)oc2ccc(OCC(N)=O)cc12`, the inhibition was 8.61%.

As to `COC(=O)c1ccc(CSc2nc3c(cnn3-c3ccc(C)cc3)c(=O)[nH]2)o1`, the inhibition is -0.23%.

In the case of `CC1(C)C(=O)Nc2ccccc2N1C(=O)COc1ncnc2ccccc12`, the inhibition is 4.16%.

Turning to `O=C(C[n+]1ccc(/C=N/O)cc1)NCc1ccccc1`, the inhibition was -12.5%.

`COc1cc(CCNc2ccc3nnc(-c4ccccc4)n3n2)cc(OC)c1OC`: the inhibition is 10.3%.

`O/N=C1\CCCCc2ccccc21`: the inhibition is -4.26%.

`CC12CCC(C(=O)N3CCN(C(c4ccccc4)c4ccccc4)CC3)(OC1=O)C2(C)C` (centres undefined): the inhibition was 1.93%.

For the molecule `COc1ccc(-c2csc(NC(C)c3nc4cc(Cl)c(Cl)cc4n3CCCO)n2)cc1` (centres undefined), the inhibition is 5.27%.

On to `CC(Nc1nc(-c2ccc(F)cc2)cs1)c1nc2cc(Cl)c(N3CCCCC3)cc2n1CCOCCO` (centres undefined), for which the inhibition was 19.6%.

`CC(Nc1nc(-c2ccc(F)cc2)cs1)c1nc2cc(Cl)c(N3CCCCC3)cc2n1CCCO` (centres undefined): the inhibition was 78%.

For the molecule `CC(Nc1nc(-c2ccc(Cl)cc2)cs1)c1nc2cc(Cl)c(N3CCCCC3)cc2n1CCOCCO` (centres undefined), the inhibition is 44.5%.

For the molecule `Cc1ccc(NC(=O)c2cc(NC(=O)C3CC=CCC3C(=O)O)ccc2N2CCOCC2)cc1Cl` (centres undefined), the inhibition was -6.7%.

Turning to `CC(=O)Nc1nc2ccccc2n1CCN1CCOCC1`, the inhibition is -6.15%.

`O=C(Nc1nc2ccccc2n1CCN1CCCC1)c1ccc(Cl)cc1`: the inhibition is 58.7%.

For `CN(C)CCn1c(NC(=O)c2ccc(Cl)cc2)nc2ccccc21`, the inhibition was 65.2%.

As to `CCn1c(CNC(=O)c2ccccc2)nc2ccccc21`, the inhibition was -6.06%.

Turning to `CC(C)NC(=O)c1cccc(Cn2cc(Cl)cn2)c1`, the inhibition was -2.76%.

Turning to `CCn1c(NC(C)=O)nc2ccccc21`, the inhibition is 2.94%.

As for `Cn1c(NC(=O)c2cccc(Cn3cc(Cl)cn3)c2)nc2ccccc21`, the inhibition is 84.7%.

Take `CCN(CC)CCn1c(NC(=O)c2ccc(Cl)cc2)nc2ccccc21`: the inhibition is 57.6%.
